Experimental data from PubChem BioAssay (NCI).
This is part of a sample that, as a whole, favours compounds with a hit. Of some 79,000 tested, about 15% had one in any assay. Calls of active or inactive are those of the source. Rule as the data show it: active = growth inhibition above about 70%; inactive = the rest.

Key:
[1] = NCI Yeast Anticancer Drug Screen. Data for the rad52 strain (AID 147);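 also: 0% = growth of vehicle-treated control cultures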; details: S. cerevisiae rad52 mutant growth inhibition, stronger effect = higher value
Procedure, shortened: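 Genetically altered yeast (DNA damage repair defect) treated with compound; inhibition calculated relative to vehicle.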

[2] = NCI Yeast Anticancer Drug Screen. Data for the wt1 strain (AID 149);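 also: 0% = growth of vehicle-treated wt1 cultures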; details: S. cerevisiae wt1 strain (SPY 50644) growth inhibition, stronger effect = higher value
Procedure, shortened: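 Readout: yeast growth inhibition, normalised to vehicle controls, in the wt1 strain exposed to test compounds.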

[3] = NCI Yeast Anticancer Drug Screen. Data for the rad50EPP+ strain (AID 151);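 also: 0% = growth of vehicle-treated control cultures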; details: S. cerevisiae rad50 mutant strain, stronger effect = higher value
Procedure, shortened: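 Strain rad50EPP+; compound exposure; % growth inhibition vs vehicle.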

[4] = NCI Yeast Anticancer Drug Screen. Data for the mgt1 strain (AID 153); details: S. cerevisiae mgt1 mutant growth inhibition, stronger effect = higher value
Procedure, shortened: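 Read-out: yeast growth inhibition vs vehicle control. Strain mgt1, drawn from a panel altered in DNA damage repair or cell cycle control.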

[5] = NCI Yeast Anticancer Drug Screen. Data for the rad50 strain (AID 155);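 also: 0% = growth of vehicle-only cultures of the same strain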; details: S. cerevisiae rad50 strain growth inhibition, stronger effect = higher value
Procedure, shortened: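 Compounds were tested on a yeast strain with an engineered DNA damage repair alteration; the reported value is growth inhibition normalised to vehicle treatment.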

[6] = NCI Yeast Anticancer Drug Screen. Data for the mec2-1 strain (AID 157); details: S. cerevisiae mec2-1 strain, stronger effect = higher value
Procedure, shortened: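 Cells of the genetically defined mec2-1 yeast strain are incubated with test compound. Inhibition of growth is calculated against vehicle-treated controls.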

[7] = NCI Yeast Anticancer Drug Screen. Data for the rad14 strain (AID 159);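 also: 0% = growth of vehicle-treated control cultures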; details: S. cerevisiae rad14 strain growth inhibition, stronger effect = higher value
Procedure, shortened: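 Compound-treated yeast with a defined DNA-repair lesion; growth inhibition normalised to vehicle-treated cultures.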

[8] = NCI Yeast Anticancer Drug Screen. Data for the sgs1 mgt1 strain (AID 161);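 also: 0% = growth of cultures given vehicle only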; details: S. cerevisiae sgs1 mgt1 strain, stronger effect = higher value
Procedure, shortened: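 Test agents were incubated with a DNA-repair-mutant yeast strain. Growth was then read and compared against vehicle-treated controls.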

[9] = NCI Yeast Anticancer Drug Screen. Data for the CLN2oe strain (AID 163);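 also: 0% = growth of vehicle-only control cultures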; details: S. cerevisiae CLN2oe strain, stronger effect = higher value
Procedure, shortened: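 Strain altered in cell-cycle control, incubated with compound; growth compared to solvent-treated controls.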

[10] = NCI Yeast Anticancer Drug Screen. Data for the cln2 rad14 strain (AID 165);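 also: 0% = growth equal to vehicle treated cultures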; details: S. cerevisiae cln2 rad14 strain, stronger effect = higher value
Procedure, shortened: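 The screen exposed genetically defined yeast (cln2 rad14) to test compounds and scored growth inhibition relative to vehicle-treated controls.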

[11] = NCI Yeast Anticancer Drug Screen. Data for the bub3 strain (AID 167); details: S. cerevisiae bub3 mutant strain, stronger effect = higher value
Procedure, shortened: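 Growth of a checkpoint-deficient yeast mutant is measured after compound exposure. Values represent inhibition relative to vehicle.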

[12] = NCI Yeast Anticancer Drug Screen. Data for the wt2 strain (AID 169);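 also: 0% = growth of vehicle-treated yeast cultures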; details: S. cerevisiae wt2 strain growth inhibition, stronger effect = higher value
Procedure, shortened: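 Steps: yeast strain treated with compound; growth recorded; inhibition calculated relative to cultures given vehicle alone.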

[13] = NCI Yeast Anticancer Drug Screen. Data for the mlh1 strain (AID 171);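 also: 0% = growth of vehicle-treated control cultures of the same strain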; details: S. cerevisiae mlh1 strain growth inhibition, stronger effect = higher value
Procedure, shortened: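 Yeast screen: mutant strain plus compound, growth scored against vehicle control wells.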

[14] = NCI Yeast Anticancer Drug Screen. Data for the sgs1 strain (AID 173);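 also: 0% = growth of vehicle-only control cultures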; details: S. cerevisiae sgs1 mutant, stronger effect = higher value
Procedure, shortened: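 Inhibition of yeast growth served as the measure. The mutant strain was treated with each compound, and growth was normalised to cultures receiving vehicle alone.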

[15] = NCI Yeast Anticancer Drug Screen. Data for the mlh1 rad18 strain (AID 175); details: S. cerevisiae mlh1 rad18 strain growth inhibition, stronger effect = higher value
Procedure, shortened: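 Compound-treated yeast growth, normalised to vehicle controls. Strain bears defined DNA repair mutations.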

[16] = NCI Yeast Anticancer Drug Screen. Data for the rad18 strain (AID 177); details: S. cerevisiae rad18 mutant growth inhibition, stronger effect = higher value
Procedure, shortened: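 Inhibition values reflect reduced yeast growth compared with vehicle-treated controls, using a strain engineered with a DNA damage repair defect.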

[17] = at 5.0 µM (retest, dose inferred, filed as 0.5)
[18] = at 50.0 µM (retest, dose inferred, filed as 5.0)

Measured: growth inhibition

O=C(Nc1cccs1)c1ccccc1
active: [4]; at 100.0 µM 88% | [5]; [18] 82% | [5]; at 50.0 µM 94.8% | [5]; at 100.0 µM 92% | [7]; at 100.0 µM 80% | [13]; at 100.0 µM 86% | [14]; at 100.0 µM 86% | [15]; [18] 80% | [15]; at 50.0 µM 94.6% | [16]; at 100.0 µM 94%
inactive: [1]; at 1.2 µM -5% | [1]; at 3.7 µM -3% | [1]; at 11.0 µM -5% | [1]; at 33.0 µM 3% | [1]; at 100.0 µM 67% | [2]; at 1.2 µM -5% | [2]; at 3.7 µM -6% | [2]; at 11.0 µM -8% | [2]; at 33.0 µM -6% | [2]; at 100.0 µM 48% | [3]; at 1.2 µM -1% | [3]; at 3.7 µM 7% | [3]; at 11.0 µM 10% | [3]; at 33.0 µM 18% | [3]; at 100.0 µM 38% | [4]; at 1.2 µM -1% | [4]; at 3.7 µM -4% | [4]; at 11.0 µM -4% | [4]; at 33.0 µM 5% | [5]; at 1.2 µM -4% | [5]; at 3.7 µM -8% | [5]; [17] -155% | [5]; at 11.0 µM 10% | [5]; at 33.0 µM 42% | [6]; at 1.2 µM -1% | [6]; at 3.7 µM -1% | [6]; [17] -52% | [6]; at 11.0 µM -4% | [6]; at 33.0 µM 3% | [6]; [18] -42% | [6]; at 50.0 µM 30.1% | [6]; at 100.0 µM 51% | [7]; at 1.2 µM 0% | [7]; at 3.7 µM -3% | [7]; at 11.0 µM 0% | [7]; at 33.0 µM 23% | [8]; [17] -67% | [8]; [18] 66% | [8]; at 50.0 µM 65.8% | [9]; at 1.2 µM 0% | [9]; at 3.7 µM -1% | [9]; at 11.0 µM -1% | [9]; at 33.0 µM -1% | [9]; at 100.0 µM 53% | [10]; [17] -65% | [10]; [18] -62% | [10]; at 50.0 µM -0.2% | [11]; at 1.2 µM -12% | [11]; at 3.7 µM -9% | [11]; [17] -68% | [11]; at 11.0 µM -3% | [11]; at 33.0 µM -7% | [11]; [18] 8% | [11]; at 50.0 µM 13.8% | [11]; at 100.0 µM 64% | [12]; at 1.2 µM -1% | [12]; at 3.7 µM -1% | [12]; at 11.0 µM -2% | [12]; at 33.0 µM -2% | [12]; at 100.0 µM 67% | [13]; at 1.2 µM 6% | [13]; at 3.7 µM -5% | [13]; at 11.0 µM -5% | [13]; at 33.0 µM 2% | [14]; at 1.2 µM 0% | [14]; at 3.7 µM -1% | [14]; at 11.0 µM -1% | [14]; at 33.0 µM 3% | [15]; [17] -125% | [16]; at 1.2 µM -6% | [16]; at 3.7 µM -2% | [16]; at 11.0 µM 1% | [16]; at 33.0 µM 4%

CC1=C(C)C(=O)C2=C(OCCO2)C1=O
active: [1]; at 100.0 µM 82% | [5]; [18] 87% | [5]; at 100.0 µM 88% | [7]; at 100.0 µM 71% | [14]; at 100.0 µM 88%
inactive: [1]; at 1.2 µM -6% | [1]; at 3.7 µM -8% | [1]; at 11.0 µM 1% | [1]; at 33.0 µM 23% | [2]; at 1.2 µM -4% | [2]; at 3.7 µM -5% | [2]; at 11.0 µM -5% | [2]; at 33.0 µM -4% | [2]; at 100.0 µM 17% | [3]; at 1.2 µM -3% | [3]; at 3.7 µM -3% | [3]; at 11.0 µM 5% | [3]; at 33.0 µM 10% | [3]; at 100.0 µM 46% | [4]; at 1.2 µM -8% | [4]; at 3.7 µM -2% | [4]; at 11.0 µM -2% | [4]; at 33.0 µM 3% | [4]; at 100.0 µM 43% | [5]; at 1.2 µM -3% | [5]; at 3.7 µM 0% | [5]; [17] -23% | [5]; at 11.0 µM 7% | [5]; at 33.0 µM 33% | [5]; at 50.0 µM 1% | [6]; at 1.2 µM -3% | [6]; at 3.7 µM -3% | [6]; [17] -8% | [6]; at 11.0 µM -5% | [6]; at 33.0 µM -1% | [6]; [18] 24% | [6]; at 50.0 µM -3.25% | [6]; at 100.0 µM 20% | [7]; at 1.2 µM -1% | [7]; at 3.7 µM -1% | [7]; at 11.0 µM 4% | [7]; at 33.0 µM 17% | [8]; [17] -10% | [8]; [18] 21% | [8]; at 50.0 µM 29.8% | [9]; at 1.2 µM 0% | [9]; at 3.7 µM -4% | [9]; at 11.0 µM 3% | [9]; at 33.0 µM 15% | [9]; at 100.0 µM 27% | [10]; [17] 3% | [10]; [18] 29% | [10]; at 50.0 µM 3.35% | [11]; at 1.2 µM 0% | [11]; at 3.7 µM 2% | [11]; [17] -22% | [11]; at 11.0 µM 9% | [11]; at 33.0 µM 18% | [11]; [18] 35% | [11]; at 50.0 µM 59.4% | [11]; at 100.0 µM 48% | [12]; at 1.2 µM -9% | [12]; at 3.7 µM -12% | [12]; at 11.0 µM -2% | [12]; at 33.0 µM -13% | [12]; at 100.0 µM -5% | [13]; at 1.2 µM -4% | [13]; at 3.7 µM -3% | [13]; at 11.0 µM 3% | [13]; at 33.0 µM 14% | [13]; at 100.0 µM 54% | [14]; at 1.2 µM -22% | [14]; at 3.7 µM 23% | [14]; at 11.0 µM -14% | [14]; at 33.0 µM 26% | [15]; [17] 4% | [15]; [18] 50% | [15]; at 50.0 µM 26% | [16]; at 1.2 µM -5% | [16]; at 3.7 µM -5% | [16]; at 11.0 µM -4% | [16]; at 33.0 µM 6% | [16]; at 100.0 µM 54%
